Laboratory results published in PubChem BioAssay (Tox21).
Several values for one entry are separate records, joined by “and”; a condition that tells them apart may be missing. Equal entries are not always repeated. Results filed as inconclusive are left out. Some structures have more than one record in an assay (separate samples or runs), and their calls can disagree. Activity calls are given as the source filed them. Unless noted, calls follow the shape of the full dose curve.

Columns and labels:
[1] = Nuclear factor erythroid 2-related factor 2/antioxidant responsive element (Nrf2/ARE) small molecule agonists: qHTS cell viability counter screen in human keratinocytes (AID 1919968; active = well fitted curve in the direction sought with a large enough effect in the repeat runs; an effect the other way counts as inactive or inconclusive; also: nearly all actives have a fitted effect of over 55% in size)
Summary of the method: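 In human HaCaT keratinocytes stably expressing an ARE-driven luciferase, compound exposure lasted 23 h at 37 C under 5% CO2. Viable cells are quantified with a protease-based fluorogenic reagent (CellTiter-Fluor) read 1 h after addition.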

[2] = Nuclear factor erythroid 2-related factor 2/antioxidant responsive element (Nrf2/ARE) small molecule agonists: luciferase reporter gene qHTS assay in human keratinocytes (AID 1919969); also: nearly all actives have a fitted effect of over 35% in size; also: potency is read from the fitted curve at half-maximal effect
[3] = target: Gonadotropin-releasing hormone receptor (Homo sapiens) (UniProt P30968); experiment: Human gonadotropin-releasing hormone receptor (GnRHR) small molecule agonists, calcium flux assay in GnRHR-HEK293 cells (AID 1920063); also: nearly all actives have a fitted effect of over 35% in size
Sequence of Gonadotropin-releasing hormone receptor (Homo sapiens) (P30968 whole entry, looked up): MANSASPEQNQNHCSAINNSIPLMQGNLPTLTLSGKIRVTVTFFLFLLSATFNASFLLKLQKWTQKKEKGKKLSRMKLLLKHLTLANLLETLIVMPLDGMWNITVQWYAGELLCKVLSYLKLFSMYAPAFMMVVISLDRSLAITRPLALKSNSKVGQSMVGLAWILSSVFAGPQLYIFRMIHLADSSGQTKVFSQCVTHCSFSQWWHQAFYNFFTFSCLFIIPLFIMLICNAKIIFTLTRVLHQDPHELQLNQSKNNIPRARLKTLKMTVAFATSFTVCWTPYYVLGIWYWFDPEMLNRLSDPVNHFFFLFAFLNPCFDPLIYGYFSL
Summary of the method: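 Intracellular calcium rise is the read-out: engineered human GnRHR HEK293 cells, dye-loaded, are exposed to DMSO-dissolved compounds and fluorescence at Ex/Em 480/540 is tracked for 3 min.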

[4] = target: KiSS-1 receptor (Homo sapiens) (UniProt Q969F8); experiment: Human kisspeptin (KISS1R) small molecule agonists, calcium flux assay in KISS1R-HEK293 cells (AID 1920064; active = well fitted curve in the direction sought with a large enough effect in the repeat runs; an effect the other way counts as inactive or inconclusive)
Sequence of KiSS-1 receptor (Homo sapiens) (Q969F8 whole entry, looked up): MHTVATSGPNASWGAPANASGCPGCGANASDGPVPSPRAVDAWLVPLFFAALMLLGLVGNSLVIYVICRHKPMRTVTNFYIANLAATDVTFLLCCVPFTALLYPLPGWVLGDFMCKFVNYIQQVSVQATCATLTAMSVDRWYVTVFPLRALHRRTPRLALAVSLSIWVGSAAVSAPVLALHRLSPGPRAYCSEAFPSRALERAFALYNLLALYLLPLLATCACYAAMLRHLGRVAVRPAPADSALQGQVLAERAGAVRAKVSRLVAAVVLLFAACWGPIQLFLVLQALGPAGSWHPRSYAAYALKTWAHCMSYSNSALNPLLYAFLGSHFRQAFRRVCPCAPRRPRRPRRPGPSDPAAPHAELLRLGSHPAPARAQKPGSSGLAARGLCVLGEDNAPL
Summary of the method: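 Concentration-response testing used 15 concentrations in triplicate on human KISS1R-expressing HEK293 cells. Calcium-dependent fluorescence (Ex/Em 480/540) was followed kinetically for 3 min after compound transfer.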

[5] = G protein-coupled receptor (GPCR) small molecule agonists, calcium flux assay: HEK293 wild type cell line counter screen (AID 1920065)
Summary of the method: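 Fluorescence intensity signals activation. After overnight (18 h) culture and a 1 h calcium dye load at 37 C, compounds are added by pin tool and the plate read at 480/540 nm for 3 min in 1 s steps.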

[6] = p53 small molecule agonists, cell-based qHTS assay with human liver microsomes (AID 1963577);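 also: p53 response element beta-lactamase reporter cells with liver microsomes plus NADPH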
Summary of the method: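 Reporter activation was measured by LiveBLAzer fluorescence intensity in p53RE-bla cells, which had been exposed to compounds for 16 h at 37 C alongside 0.5 mg/mL human liver microsomes and 0.5 mg/mL NADPH (final concentrations).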

[7] = p53 small molecule agonists, cell-based qHTS assay with rat liver microsomes (AID 1963578)
Summary of the method: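 Compound in DMSO added to p53RE-bla cells 5 h post-plating; rat microsomes/NADPH 0.5 mg/mL final; 16 h, 37 C; LiveBLAzer 2 h RT.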

[8] = p53 small molecule agonists, cell-based qHTS assay with human liver microsomes: qHTS cell viability counter screen (AID 1963579); also: nearly all actives have a fitted effect of over 45% in size
Summary of the method: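 HLM-supplemented (0.5 mg/mL final) and NADPH-supplemented (0.5 mg/mL final) p53RE-bla cultures, 4,000 cells per well, were dosed with compounds in DMSO for 16 h at 37 C; luminescent ATP detection (CellTiter-Glo, 30 min, room temperature) quantified surviving cells.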

[9] = p53 small molecule agonists, cell-based qHTS assay with rat liver microsomes: qHTS cell viability counter screen (AID 1963580); also: nearly all actives have a fitted effect of over 45% in size
Summary of the method: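 Luminescent ATP readout (CellTiter-Glo, 30 min at room temperature) reports viability of p53RE-bla HCT-116 cells after 16 h at 37 C with test compounds under metabolic activation by rat liver microsomes and NADPH at 0.5 mg/mL final each.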

[10] = p53 small molecule agonists, cell-based qHTS assay (AID 1963582; active = well fitted activation curve with a large enough effect in the signal ratio in the repeat runs, not every such curve was filed as active; the % refers to the signal ratio)
Summary of the method: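 After plating, p53RE-bla cells sat 5 h in the incubator; compounds or DMSO vehicle were pinned in; a 16 h incubation at 37 C followed; FRET substrate was added and, 2 h later at RT, fluorescence was measured.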

[11] = target: 5-hydroxytryptamine receptor 2A (Homo sapiens) (UniProt P28223); experiment: 5-hydroxytryptamine receptor 2A (HTR2A) small molecule antagonists, cell-based qHTS assay (AID 1963586); also: nearly all actives have a fitted effect of over 45% in size
Sequence of 5-hydroxytryptamine receptor 2A (Homo sapiens) (P28223 whole entry, looked up): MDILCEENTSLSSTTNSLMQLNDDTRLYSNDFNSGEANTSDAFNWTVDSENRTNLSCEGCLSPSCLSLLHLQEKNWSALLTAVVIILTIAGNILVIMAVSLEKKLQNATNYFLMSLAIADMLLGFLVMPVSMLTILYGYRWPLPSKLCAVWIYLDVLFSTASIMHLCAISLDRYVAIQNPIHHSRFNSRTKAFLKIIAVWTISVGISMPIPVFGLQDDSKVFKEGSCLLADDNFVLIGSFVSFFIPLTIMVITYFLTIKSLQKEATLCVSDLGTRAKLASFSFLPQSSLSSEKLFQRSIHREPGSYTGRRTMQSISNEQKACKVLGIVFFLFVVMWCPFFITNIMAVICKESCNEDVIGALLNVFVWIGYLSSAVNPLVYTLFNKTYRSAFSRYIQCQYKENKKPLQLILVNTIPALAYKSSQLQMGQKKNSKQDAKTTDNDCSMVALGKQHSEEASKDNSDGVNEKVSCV
Summary of the method: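 CHO cells stably expressing human HTR2A were plated for 18 h at 37 C, then loaded with calcium dye for 1 h. Compounds were preincubated 5 min at room temperature before DOI (4 nM solution) was added. Kinetic fluorescence was read for 3 min.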

[12] = target: 5-hydroxytryptamine receptor 2A (Homo sapiens) (UniProt P28223); experiment: 5-hydroxytryptamine receptor 2A (HTR2A) small molecule agonists, cell-based qHTS assay (AID 1963587); also: nearly all actives have a fitted effect of over 30% in size
Summary of the method: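 HTR2A-CHO cells, plated 18 h at 37 C/5% CO2, dye-loaded 1 h at 37 C; compounds in DMSO added by pin tool (agonist mode). Intracellular calcium flux read as kinetic fluorescence on FDSS over 2 min at 1 s intervals.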

[13] = target: Muscarinic acetylcholine receptor M1 (Homo sapiens) (UniProt P11229); experiment: Cholinergic receptor muscarinic 1 (CHRM1) small molecule antagonists, cell-based qHTS assay (AID 1963588); also: nearly all actives have a fitted effect of over 40% in size
Sequence of Muscarinic acetylcholine receptor M1 (Homo sapiens) (P11229 whole entry, looked up): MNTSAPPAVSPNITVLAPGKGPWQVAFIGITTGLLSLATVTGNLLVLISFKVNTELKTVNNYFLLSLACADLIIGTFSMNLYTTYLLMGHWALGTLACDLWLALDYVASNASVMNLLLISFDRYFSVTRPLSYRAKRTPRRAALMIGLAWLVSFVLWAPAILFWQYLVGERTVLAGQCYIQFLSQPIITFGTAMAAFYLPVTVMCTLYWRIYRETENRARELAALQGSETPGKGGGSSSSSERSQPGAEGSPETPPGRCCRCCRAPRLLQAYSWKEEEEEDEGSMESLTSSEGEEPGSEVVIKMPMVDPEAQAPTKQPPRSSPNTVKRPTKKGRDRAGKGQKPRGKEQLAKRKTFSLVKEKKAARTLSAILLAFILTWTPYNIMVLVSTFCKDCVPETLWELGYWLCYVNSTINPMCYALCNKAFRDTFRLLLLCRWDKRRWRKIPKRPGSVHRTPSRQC
Summary of the method: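 Compounds were tested at 15 concentrations in three independent runs. Dye-loaded CHRM1-CHO cells were exposed 5 min at room temperature before stimulation by acetylcholine added at 50nM. Intracellular calcium was read kinetically on FDSS for 3 min.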

[14] = cAMP Responsive Elements (CRE) small molecule agonists, cell-based qHTS assay (AID 1963590)
Summary of the method: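 Compound exposure lasted 3 h at 37 C/5% CO2 in CRE-bla HEK 293T cells grown in assay medium with 10% dialyzed FBS and 25 mM HEPES. Reporter signal came from LiveBLAzer B/G FRET substrate, 2 h, room temperature.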

[15] = target: Beta-2 adrenergic receptor (Homo sapiens) (UniProt P07550); experiment: Adrenergic beta2 receptor (ADRB2) small molecule antagonists, cell-based qHTS assay (AID 1963592); also: series mostly up to about 92 µM; nearly all actives have a fitted effect of over 50% in size
Sequence of Beta-2 adrenergic receptor (Homo sapiens) (P07550 whole entry, looked up): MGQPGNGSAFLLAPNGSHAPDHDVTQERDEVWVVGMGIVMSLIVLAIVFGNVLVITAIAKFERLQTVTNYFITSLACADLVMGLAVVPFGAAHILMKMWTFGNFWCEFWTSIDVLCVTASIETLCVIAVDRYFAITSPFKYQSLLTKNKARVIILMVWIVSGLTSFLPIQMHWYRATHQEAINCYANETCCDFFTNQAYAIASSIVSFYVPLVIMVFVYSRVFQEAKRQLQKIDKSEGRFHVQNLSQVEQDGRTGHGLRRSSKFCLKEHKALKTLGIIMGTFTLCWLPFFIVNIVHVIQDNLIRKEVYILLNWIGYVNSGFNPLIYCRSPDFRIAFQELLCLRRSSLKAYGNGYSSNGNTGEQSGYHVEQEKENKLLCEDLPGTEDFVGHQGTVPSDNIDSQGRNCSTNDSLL
Summary of the method: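 Assay format: CHO-ADRB2 cells, 18-20hr seeding at 37C/5% CO2, then compound plus 1nM isoproterenol agonist mix for 0.5hr RT. Homogeneous time-resolved fluorescence cAMP detection after 1hr, expressed as 665/615 nm ratio.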

[16] = target: D(2) dopamine receptor (Homo sapiens) (UniProt P14416); experiment: Dopamine D2 receptor (DRD2) small molecule agonists, cell-based qHTS assay (AID 1963594); also: nearly all actives have a fitted effect of over 35% in size
Sequence of D(2) dopamine receptor (Homo sapiens) (P14416 whole entry, looked up): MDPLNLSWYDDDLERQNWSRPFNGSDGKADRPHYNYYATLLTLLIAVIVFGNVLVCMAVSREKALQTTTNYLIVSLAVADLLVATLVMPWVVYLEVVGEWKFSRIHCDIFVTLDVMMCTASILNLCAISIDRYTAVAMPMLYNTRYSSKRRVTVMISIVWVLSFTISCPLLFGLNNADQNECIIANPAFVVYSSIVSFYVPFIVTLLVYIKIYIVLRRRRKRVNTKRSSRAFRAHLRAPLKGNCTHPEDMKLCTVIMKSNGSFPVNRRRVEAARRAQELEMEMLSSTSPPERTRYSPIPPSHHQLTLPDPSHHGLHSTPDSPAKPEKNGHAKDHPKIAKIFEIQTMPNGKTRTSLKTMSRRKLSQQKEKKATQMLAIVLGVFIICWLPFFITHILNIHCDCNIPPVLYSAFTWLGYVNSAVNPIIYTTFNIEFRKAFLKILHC
Summary of the method: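 HEK293 cells stably expressing DRD2 were cultured 24 h at 37 C, then given Ro20-1724 (0.1 mM final) and compounds for 10 min at room temperature. NKH477 (200nM) was then added for 30 min. cAMP was read by HTRF.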

[17] = target: D(2) dopamine receptor (Homo sapiens) (UniProt P14416); experiment: Dopamine D2 receptor (DRD2) small molecule antagonists, cell-based qHTS assay (AID 1963595; active = well fitted inhibition curve with a large enough effect in the signal ratio in the repeat runs, with a control signal flat; the % refers to the signal ratio)
Summary of the method: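 Human DRD2 antagonist qHTS measuring cAMP by HTRF. The cells are exposed to compound for 10 min, then to NKH477 (200 nM) and quinpirole (12 nM) for 30 min at RT, with Ro20-1724 (0.1 mM) present throughout.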

[18] = p53 small molecule agonists, cell-based qHTS assay: qHTS cell viability counter screen (AID 1963581); also: nearly all actives have a fitted effect of over 45% in size
Summary of the method: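 Luminescence from CellTiter-Glo, reflecting ATP content, serves as the cytotoxicity measure; it is taken after the 2 h reporter substrate step in HCT-116 p53RE-bla cells dosed for 16 h at 37 C.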

[19] = target: Muscarinic acetylcholine receptor M1 (Homo sapiens) (UniProt P11229); experiment: Cholinergic receptor muscarinic 1 (CHRM1) small molecule agonists, cell-based qHTS assay (AID 1963589); also: nearly all actives have a fitted effect of over 35% in size
Summary of the method: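 Fluorescent calcium dye reports M1 activation in stably transfected CHO cells. Compounds, 15 concentrations, added after 1 h dye loading at 37 C; kinetic reading at 1 sec intervals.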

[20] = cAMP Responsive Elements (CRE) small molecule antagonists, cell-based qHTS assay (AID 1963591; active = well fitted inhibition curve with a large enough effect in the signal ratio in the repeat runs, not every such curve was filed as active; the % refers to the signal ratio)
Summary of the method: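 Stimulation used NKH477 at a final 0.25 uM for 3 h in compound-treated CRE-bla HEK293T cells, seeded 18 h beforehand. Reporter activity was measured with LiveBLAzer B/G FRET substrate after 2 h at room temperature.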

Measured: Potency

ON=C1CCCCC1
inactive: [1] | [3] | [4] | [5] | [6] | [7] | [8] | [9] | [10] | [11] | [12] | [13] | [14] | [15] | [16] | [17]
inactive and 68.6 µM (active): [2]

CO[C@@]1(NC(=O)C(C(=O)O)c2ccc(O)cc2)C(=O)N2C(C(=O)O)=C(CSc3nnnn3C)CO[C@@H]21 (some centres undefined)
inactive: [1] | [2] | [3] | [4] | [5] | [6] | [7] | [8] | [18] | [10] | [11] | [12] | [13] | [19] | [14] | [20] | [15] | [16] | [17]

CCCCC(C)C(=O)O (centres undefined)
inactive: [1] | [2] | [3] | [4] | [5] | [6] | [7] | [8] | [18] | [10] | [11] | [12] | [13] | [19] | [14] | [20] | [15] | [16] | [17]

CC(=O)N[C@@H](Cc1ccc(O)cc1)C(=O)O
inactive: [1] | [2] | [3] | [4] | [5] | [6] | [7] | [8] | [9] | [11] | [12] | [13] | [19] | [14] | [20] | [15] | [16] | [17]

CCN(C=O)CC
inactive: [1] | [2] | [3] | [4] | [5] | [6] | [7] | [8] | [9] | [10] | [12] | [13] | [19] | [14] | [20] | [15] | [16] | [17]

CCOC(=O)[C@H](CCc1ccccc1)N[C@@H](C)C(=O)N1C(=O)N(C)C[C@H]1C(=O)O
inactive: [1] | [2] | [3] | [4] | [5] | [6] | [7] | [8] | [18] | [10] | [11] | [12] | [13] | [19] | [14] | [20] | [15] | [16] | [17]

CC1(C)C(C=C(Cl)Cl)C1C(=O)OCc1cccc(Oc2ccccc2)c1 (centres undefined)
inactive: [1] | [2] | [3] | [4] | [5] | [6] | [7] | [8] | [18] | [10] | [11] | [12] | [13] | [19] | [14] | [20] | [15] | [16] | [17]
